Compound activity (PubChem)
SMN2 splice up = SMN2 splice variant enhancement; Potency, µM (doses to about 46.1 µM), hits mostly activators; AID 1458; HEK293 SMN2-luciferase splicing reporter, luminescence, 30-36 h; 2.8% of 210,000 active; further: nearly all actives have a fitted effect of over 55% in size
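HEK293 cells carry an SMN2 […]–luciferase reporter in which exon 7 inclusion puts luciferase in frame. Cells were plated 10-12 h before compound addition, then incubated 30-36 h at 37C. ONE-Glo luminescence was read; sodium butyrate at 4.5 mM final served as control.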
Rab9 promoter act = Rab9 promoter activation; Huh7 Rab9 promoter-luciferase reporter, luminescence, 24 h; Potency, µM (titrated, usually from 9.22 µM), usual class: activators; 2.8% of 320,000 active; further: nearly all actives have a fitted effect of over 60% in size
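Cell-based reporter: Huh7 stable for Rab9 promoter-driven luciferase, plated in reduced-serum medium with 10% FBS at 1500 cells/well, compound-treated 24 h at 37 °C, luminescence read after 10 min reagent.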
Luc counter = counter-screen: inhibitors of Kinase-Glo firefly luciferase | 0.28% of 200,000 active | Kinase-Glo luciferase, ATP luminescence, 8 min | Potency, µM (titrated, usually from 38.3 µM), most hits filed as inhibitors | AID 1379 | Q27757; further: nearly all actives have a fitted effect of over 60% in size
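Substrate mix (final 50 mM imidazole pH 7.2, 50 mM KCl, 7 mM MgCl2, 10 uM ATP, 0.01% Tween 20, 0.05% BSA) plus pin-tool compound, then Kinase-Glo detection mix; 8 min ambient, luminescence read.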
ELG1 genotox = genotoxicity induction in ELG1-luciferase HEK293T cells | HEK293T ELG1-luciferase reporter, luminescence, 16 h | Potency, µM (top dose mostly 46 µM), usual class: activators | 1.3% of 330,000 active; further: nearly all actives have a fitted effect of over 60% in size
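16 hr compound incubation (37 °C, 5% CO2) of HEK293T cells carrying luciferase-tagged ELG1; luciferase then measured by ONE-Glo luminescence after 30 min at RT.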
NPC1 promoter act = activators of NPC1 promoter; Huh7 NPC1 promoter luciferase reporter, 24 h; Potency, µM (highest dose often 9.22 µM), actives largely listed as activators; 2.4% of 320,000 active; AID 485313; further: nearly all actives have a fitted effect of over 60% in size
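Cells: Huh7 expressing luciferase under the NPC1 promoter, 1500/well. Seeded 2 h, compound added, incubated 24 h at 37 °C. Luciferase reagent, 10 min ambient, then luminescence.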
FLuc counter = inhibits or activates purified firefly luciferase, miR-21 counter-screen; 6.9% of 360,000 active; AID 588342; P08659; purified FLuc, Km substrates, luminescence inhibition; Potency, µM (doses to about 57.5 µM), hits mostly inhibitors; further: nearly all actives have a fitted effect of over 55% in size
Target sequence (P08659 whole entry, looked up): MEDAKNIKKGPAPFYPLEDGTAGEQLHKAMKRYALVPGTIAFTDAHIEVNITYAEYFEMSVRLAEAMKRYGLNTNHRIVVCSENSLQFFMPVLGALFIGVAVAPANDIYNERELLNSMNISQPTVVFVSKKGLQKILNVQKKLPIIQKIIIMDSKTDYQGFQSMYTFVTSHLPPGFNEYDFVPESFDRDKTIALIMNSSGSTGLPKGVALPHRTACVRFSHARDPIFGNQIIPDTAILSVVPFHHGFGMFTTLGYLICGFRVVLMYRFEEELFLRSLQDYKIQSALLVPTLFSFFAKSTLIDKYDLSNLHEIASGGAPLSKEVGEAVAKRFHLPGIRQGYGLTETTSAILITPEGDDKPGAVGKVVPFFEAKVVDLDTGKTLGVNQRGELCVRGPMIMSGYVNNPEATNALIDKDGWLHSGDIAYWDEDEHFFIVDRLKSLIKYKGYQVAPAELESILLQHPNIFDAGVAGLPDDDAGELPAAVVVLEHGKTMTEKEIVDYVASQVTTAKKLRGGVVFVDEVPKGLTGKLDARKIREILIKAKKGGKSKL
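Purified P. pyralis luciferase, 10 nM final, with Km-level 10 uM D-luciferin and 10 uM ATP in 50 mM Tris acetate pH 7.5, 10 mM Mg acetate, 0.01% Tween-20, 0.05% BSA; 6-point qHTS titration about 60 µM downward; luminescence read.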
Large screens that a line does not name were inactive. An excerpt weighted towards active compounds, which were near 7.5% of everything screened. The call rests on the fitted dose curve; in most records, active means well fitted curve in the direction sought with a large enough effect; inconclusive means small, poorly fitted or top-dose-only effect, or another doubt; inactive means no such curve, though single readings can be large; an effect the other way counts as inactive or inconclusive.

Oc1ccccc1-c1cc(-c2ccccc2)no1	SMN2 splice up 3.2µM, Rab9 promoter act inconclusive, ELG1 genotox inconclusive, NPC1 promoter act 5.6µM, FLuc counter 0.85µM
CSc1cccc(NC(=O)/C=C/c2ccccc2)c1	SMN2 splice up inconclusive, Rab9 promoter act 2.2µM, NPC1 promoter act 3.2µM, FLuc counter 4.8µM
CC(=O)N1CCN(C(=S)Nc2ccc(SC(F)F)cc2)CC1	SMN2 splice up inconclusive
COc1ccc(NC(=S)c2ccc(N(C)C)cc2)cc1	SMN2 splice up 11µM, Rab9 promoter act 1.3µM, ELG1 genotox inconclusive, NPC1 promoter act 4µM, FLuc counter 2.1µM
COc1ccc(-n2nc3ccc(NC(=O)c4ccc(C#N)cc4F)cc3n2)cc1Cl	none (no result: Rab9 promoter act, Luc counter, ELG1 genotox, NPC1 promoter act)
O=[N+]([O-])c1nn(-c2ccc3c(c2)OCCO3)n(O)c1=Nc1ccccc1	FLuc counter 12µM
COc1ccc(C2CC(=O)c3c([nH]c(C(=O)OC4CCCCCC4)c3C)C2)cc1 (stereo not given)	none (no result: Rab9 promoter act, Luc counter, ELG1 genotox, NPC1 promoter act)
Cc1ccn2c(NC3CCCC3)c(-c3cccs3)nc2c1	Rab9 promoter act inconclusive, FLuc counter 19µM
COc1ccc(C(=O)NCCc2nnc3ccc(SCC(=O)N4CCCCC4)nn23)cc1	none (no result: SMN2 splice up, Luc counter)
Cc1cccc(OCc2cc(=O)n3c(-c4ccccc4)csc3n2)c1C	none (no result: Rab9 promoter act, Luc counter, ELG1 genotox, NPC1 promoter act)
Cc1ccc(OCCn2c(C3CC(=O)N(Cc4ccc(F)cc4)C3)nc3ccccc32)c(C)c1 (stereo not given)	none (no result: SMN2 splice up, Rab9 promoter act, Luc counter, ELG1 genotox, NPC1 promoter act)
Cc1ccc2nc(-c3ccc(NC(=O)Cc4ccccc4)cc3)sc2c1	SMN2 splice up inconclusive, FLuc counter 11µM (no result: Rab9 promoter act, Luc counter, ELG1 genotox, NPC1 promoter act)
C/C(=N\NC(=O)c1cccc(C)c1)c1cccc(NC(=O)c2ccco2)c1	FLuc counter 15µM
Cc1cn([C@H]2C[C@H](O)[C@@H](COC(N)=O)O2)c(=O)[nH]c1=O	none (no result: Rab9 promoter act, ELG1 genotox, NPC1 promoter act, FLuc counter)
Cc1cc(C)c(S(=O)(=O)NCC(=O)NCc2cc(=O)n(C)c(=O)n2C)c(C)c1	none (no result: SMN2 splice up, Luc counter)
Cc1ccc(OCc2cc(C(=O)N3CCC(Oc4cccnc4)CC3)no2)cc1C	none (no result: SMN2 splice up, Luc counter)
CCOc1ccc(NC(=O)CN(C)C(=O)/C=C/c2ccco2)cc1OCC	none (no result: SMN2 splice up, Luc counter)
COc1ccc(-c2noc(CSc3nnc(-c4ccccc4)n3C)n2)cc1	FLuc counter 21µM
Cc1csc2nc(-c3cccc(NC(=O)c4cccc(F)c4)c3)cn12	FLuc counter 9.53µM (no result: SMN2 splice up, Rab9 promoter act, Luc counter, ELG1 genotox, NPC1 promoter act)
COc1cccc(-n2cnc3scc(-c4cccs4)c3c2=O)c1	none
COc1ccc(NC(=O)NCc2ccccc2F)cc1OC	none
COc1cccc(CN=C2Nc3ccccc3CS2)c1	SMN2 splice up 14.1µM, Rab9 promoter act 3.16µM, ELG1 genotox inconclusive, NPC1 promoter act 2.82µM, FLuc counter 12µM
Cc1ccc(-c2nn(-c3ccccc3)cc2C(=O)NCC2CCCO2)cc1 (stereo not given)	FLuc counter 13µM (no result: SMN2 splice up, Luc counter)
CCOC(=O)[C@@]12C[C@@H]1/C(=N/O)c1ccccc1O2	none (no result: SMN2 splice up, Rab9 promoter act, ELG1 genotox, NPC1 promoter act, FLuc counter)
COc1ccc(C(=O)CCNc2ccc3c(c2)OCCO3)cc1	NPC1 promoter act inconclusive, FLuc counter 13.5µM
CCC(=O)Nc1cccc(-c2csc(-c3ccccc3)n2)c1	SMN2 splice up inconclusive, FLuc counter 15µM
CCc1nnc(SCC(=O)Nc2ccc(Cl)cc2F)c2cc3occc3n12	none (no result: SMN2 splice up, Rab9 promoter act, Luc counter, ELG1 genotox, NPC1 promoter act)
COc1cccc(C(=O)Nc2cccc(-c3nnc(-c4ccco4)o3)c2)c1	FLuc counter 19µM
CCc1ccc(C2=NN(S(C)(=O)=O)C(c3cccs3)C2)cc1 (stereo not given)	SMN2 splice up 10µM, Rab9 promoter act 1.58µM, Luc counter 12.6µM, ELG1 genotox 3.26µM, NPC1 promoter act 1µM, FLuc counter 2.39µM
O=C(Nc1sc2c(c1C(=O)O)CCCCC2)c1cccs1	SMN2 splice up inconclusive, Rab9 promoter act 4.5µM, NPC1 promoter act inconclusive, FLuc counter 2.7µM
